Bioassay records (PubChem BioAssay)
Mtb BioA inh: M. tuberculosis BioA enzyme inhibitors, primary screen, biochemical, plate reader, single point, HTS; purified M. tuberculosis BioA enzyme; inhibition, % at 9.99 µM; actives 0.096% (n = 360,000); in the data active = inhibition above about 40%
FadD28 FP inh: inhibitors of FadD28 bisubstrate probe binding, primary screen, biochemical, fluorescence polarization, single point; Mycobacterium tuberculosis FadD28 fatty-acid-AMP ligase; inhibition, % at 12.5 µM; actives 0.22% (n = 360,000); in the data active = inhibition above about 8.5%, passing the limit was not always enough
FBA Mtb inh: Mtb FBA enzyme inhibitors, primary screen, biochemical, fluorescence, strain H37Rv | Fructose-bisphosphate aldolase (Mycobacterium tuberculosis (strain ATCC 25618 / H37Rv)), … | purified M. tuberculosis FBA, fluorescence read-out | inhibition, % at 1 µM | actives 2.3% (n = 360,000) | AID 588726, 2011; in the data active = inhibition above about 27%;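 note: 0% = vehicle and 100% = reference inhibitor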
Target sequence (P9WQA3 whole entry, looked up): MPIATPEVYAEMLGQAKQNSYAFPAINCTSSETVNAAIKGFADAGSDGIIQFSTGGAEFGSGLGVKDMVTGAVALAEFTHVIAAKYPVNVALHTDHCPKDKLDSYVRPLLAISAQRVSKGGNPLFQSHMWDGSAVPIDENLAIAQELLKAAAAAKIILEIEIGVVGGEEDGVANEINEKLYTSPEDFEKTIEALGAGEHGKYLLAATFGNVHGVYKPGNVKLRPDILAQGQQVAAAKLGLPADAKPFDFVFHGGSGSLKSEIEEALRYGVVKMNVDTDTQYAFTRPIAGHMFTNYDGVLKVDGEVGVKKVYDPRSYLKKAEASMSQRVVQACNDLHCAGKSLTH
Mtb hypoxia inh: PubChem AID 1159583. M. tuberculosis hypoxia-regulated fluorescent reporter, fluorescence. fluorescence inhibition, % (no concentration beside the values). actives 0.1% (n = 300,000); in the data active = fluorescence inhibition mostly above about 23%, no sharp cut-off; inactive = mostly below about 17%
GDH-TPI counter: GDH-TPI coupling enzyme inhibitors, primary screen, artefact control for M. tuberculosis FBA inhibitor project, biochemical, absorbance, full deck | GDH-TPI coupled enzyme counterscreen, NADH absorbance | inhibition, % at 4.8 µM | actives 1.2% (n = 360,000) | AID 588335, 2011; in the data active = inhibition above about 30%;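 note: 0% = DMSO wells and 100% = wells lacking the enzyme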
* = called active by the depositor; . = not tested or not shown; + = active, no number. Rows were chosen to be rich in hits. Some 2.9% of all compounds tested hit in one or more screens of this group.

SMILES	Mtb BioA inh	FadD28 FP inh	FBA Mtb inh	Mtb hypoxia inh	GDH-TPI counter
O=C(O)CCC(=O)Nc1ccc(-c2nnc(-c3ccco3)o2)cc1	-1	1	141*	8	17
CNC(=O)c1ccc(-c2sc3nc(N4CCOCC4)c4c(c3c2N)CCCC4)o1	7	2	14	8	11
c1ccc(CCNCc2cccnc2)cc1	0	-3	0	5	3
C[C@@H]1CN([C@@H](C)CO)C(=O)c2cc(Br)cnc2O[C@@H]1CN(C)C(=O)Nc1ccccc1	1	.	.	.	.
O=C(c1cc2c(s1)-c1ccccc1OC2)N1CCCC1	1	0	+	.	27
CN(C)CCCN1C(=O)c2cccc3cccc(c23)C1=O	0	-2	34*	7	29
COc1ccccc1-c1nnc2n1N=C(c1ccc(O)c(O)c1)CS2	2	-1	-5	3	36*
COc1ccccc1N1C(=O)NC(=O)/C(=C/c2ccc([N+](=O)[O-])s2)C1=O	.	.	.	14	.
Nc1ccc(-c2nc3c(Cl)cc(N)cc3[nH]2)cc1	2	5	197*	-4	45*
CC1CN(Cc2cc(=O)oc3cc(O)c(Cl)cc23)CC(C)O1 (stereo not given)	-1	-2	+	8	1
C[C@@H]1CN([C@@H](C)CO)C(=O)c2cc(NC(=O)CCN3CCOCC3)ccc2O[C@H]1CN(C)C(=O)Nc1ccccc1	0	.	.	.	.
CCOc1ccc(NC(=O)C2C(C(=O)O)C3(Cl)C(Cl)=C(Cl)C2(Cl)C3(Cl)Cl)cc1 (stereo not given)	.	21*	2	-12	-3
Cc1cc(=O)oc2cc(NC(=O)c3cc(F)ccc3F)ccc12	-1	0	7	0	13
CCOC(=O)c1c(-n2c(C)cc(C=C3C(=O)NC(=S)NC3=O)c2C)sc2c1CCCC2	-3	2	3	-2	32*
COc1ccc(C(=O)CN2CCN(CCN3C(=O)c4cccc5cccc(c45)C3=O)CC2)cc1	-1	-2	4	5	46*
CCOC(=O)c1ccc(-n2c(CN3CCC(O)CC3)nc3ccc([N+](=O)[O-])cc3c2=O)cc1	.	0	0	9	45*
Cc1ccc(C(=O)Nc2ccc(C(=O)/C=C/c3cccs3)cc2)cc1	-1	-2	0	11	18
C/C(=N\NS(=O)(=O)c1ccc(C)c([N+](=O)[O-])c1)c1cc2ccccc2o1	2	0	-3	.	41*
Cc1ccc(C(=O)Nc2ccc(C(=O)NN=Cc3c[nH]c4ccccc34)cc2)cc1	.	.	.	-7	.
COc1ccc2[nH]c3nc(SCC(=O)NNC(=O)c4ccc(OC)c(OC)c4)nnc3c2c1	-3	-1	0	-4	41*
O=C(CCN1C(=O)S/C(=C/c2ccc(F)cc2)C1=O)Nc1ccc(O)c(C(=O)O)c1	1	-2	3	-4	32*
O=C(N/N=C/c1ccc(O)c(O)c1O)/C(=C/c1ccc([N+](=O)[O-])cc1)NC(=O)c1ccccc1	1	1	-10	.	37*
CC(C)N(C(=O)[C@H]1C[C@H](CC(=O)NCCc2ccccn2)C(=O)N2CCc3c([nH]c4cc(-c5ccco5)ccc34)[C@]12C)C(C)C	-1	-3	22	0	3
CC1CN(C(=O)c2cc3c(=O)n4ccccc4nc3s2)CC(C)O1 (stereo not given)	2	-1	196*	5	34*
C[C@@H]1CN([C@H](C)CO)C(=O)c2cc(C#CCN(C)C)cnc2O[C@@H]1CN(C)S(C)(=O)=O	-1	.	.	.	.
SMILES	Mtb BioA inh	FadD28 FP inh	FBA Mtb inh	Mtb hypoxia inh	GDH-TPI counter
CCOC(=O)c1sc(=S)n(-c2ccccc2)c1C	-3	-1	2	10	34*
CO[C@H]1CN(C)C(=O)c2ccc(NS(C)(=O)=O)cc2OC[C@H](C)N(CC2CC2)C[C@H]1C	-2	.	.	.	.
N#Cc1c(C(F)(F)F)cc(-c2ccco2)nc1SCc1ccccn1	-3	1	19	4	13
O=C(N/N=C\c1ccc(S(=O)(=O)O)o1)c1ccc2c(c1)OCO2	-2	-1	1	.	41*
c1ccc(-c2nc3c4ccccc4ccn3c2CN2CCOCC2)cc1	0	-4	6	5	3
COc1ccc(-c2cc(-c3ccco3)[nH]c(=O)c2C#N)cc1	-9	2	123*	6	22
